KB-V1 MDR tox = qHTS assay for MDR1-selective chemotherapeutics: Primary screen using the drug-selected MDR subline cells KB-V1; 3.4% of 400,000 active; KB-V1 MDR cells viability, CellTiter-Glo, 72 h; Potency, µM (doses to about 46.1 µM), actives largely listed as cytotoxic; also: nearly all actives have a fitted effect of over 60% in size
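KB-V1 cells (P-gp-expressing MDR subline of KB-3-1) in phenol-red-free DMEM with 10% FBS were exposed to library compounds over a concentration series for 72 h at 37 degrees C. Viability read by CellTiter-Glo luminescence; concentration-effect curves fitted after normalization.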
KB-3-1 cytotox = qHTS assay for MDR1-selective chemotherapeutics: Primary screen using the parental adenocarcinoma cell KB-3-1; AID 1347075, 2019; KB-3-1 viability, CellTiter-Glo ATP luminescence, 72 h; Potency, µM (doses to about 46.1 µM), most hits filed as cytotoxic; 1.4% of 400,000 active; also: nearly all actives have a fitted effect of over 60% in size
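Cytotoxicity measured as CellTiter-Glo luminescence after 72 h at 37 C. Compound titrations were pinned onto drug-naive KB-3-1 parental adenocarcinoma cells grown in DMEM with 10% FBS, and normalized data fitted to concentration-response curves.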
HT1080 IDH1KD tx = qHTS for induction of synthetic lethality in tumor cells producing 2HG: qHTS for the HT-1080-IDH1KD cell line; Potency, µM (top dose mostly 46.1 µM), for the others: at the top dose activity, negative = toxicity, most hits filed as cytotoxic; 2% of 360,000 active; HT-1080 IDH1 knockdown viability, ATP luminescence, 48 h;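 also: 0% = DMSO wells and -100% = cell-free medium wells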
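In this qHTS, HT-1080 cells depleted of IDH1 are exposed for 48 h at 37 °C to compound titrations. Toxicity is scored from CellTiter-Glo luminescence, with DMSO as full viability and medium alone as none.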
HT1080NT lethal = qHTS for induction of synthetic lethality in tumor cells producing 2HG: qHTS for the HT-1080-NT fibrosarcoma cell line. HT-1080-NT fibrosarcoma viability, CellTiter-Glo ATP luminescence, 48 h. Potency, µM (doses to about 46.1 µM), without a hit: top-dose activity, negative = less viability, usual class: cytotoxic. 1.6% of 360,000 active;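 also: NT is the 2HG producing partner of a matched IDH1 knockdown line; 0% = DMSO-treated cells and -100% = media-only wells without cells; nearly all actives have a fitted effect of over 55% in size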
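Compounds were tested in concentration-response format on HT-1080-NT cells for 48 hours at 37 degrees C. Cell viability came from CellTiter-Glo luminescence; curves were classified by r2, response magnitude and activity.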
The depositor's hits bear a star; i = inactive; ? = inconclusive; / = no result shown. Rows were chosen to be rich in hits. Some 5.7% of all compounds tested hit in one or more screens of this group. Calls follow the shape of the dose curve; as a rule, active = well fitted curve in the direction sought with a large enough effect; inconclusive = small, poorly fitted or top-dose-only effect, or another doubt; inactive = no such curve, though single readings can be large; an effect the other way counts as inactive or inconclusive. Unless noted, % is scaled to controls: 0 for no effect and ±100 for the full control effect; potency is read from the fitted curve at half-maximal effect.

SMILES	KB-V1 MDR tox	KB-3-1 cytotox	HT1080 IDH1KD tx	HT1080NT lethal
Cc1ccccc1OCCNc1ccc(C(F)(F)F)cc1[N+](=O)[O-]	?	16µM*	3%	2%
Nc1nc(N2CCN(C(=O)c3ccco3)CC2)nc2ccccc12	i	i	9%	20%
CCOc1ccccc1NC(=O)CSc1nc2c(c(=O)[nH]1)CCC2	i	i	/	/
O=C(Cc1ccc(-c2ccccc2)cc1)NO	i	?	/	/
N#C/C(=C\c1c(N2CCCCC2)nc2ccccn2c1=O)C(=O)NCc1ccco1	2.9µM*	?	2%	-1%
O=C(Nc1ccc(F)cc1)Nc1nnc(Cc2ccccc2F)s1	18µM*	i	-12%	-16%
CCOc1ccc(-n2c(SC(C)C)nc3c(c2=O)SCC3)cc1	2.9µM*	i	-21%	-16%
COc1ccc(-c2cc(C(F)(F)F)nc(S(=O)(=O)CCC(=O)N3CCOCC3)n2)cc1	?	?	3%	3%
COc1cccc(Nc2nc(C(N)Cc3ccccc3)cs2)n1 (stereo unspecified)	?	?	12µM*	29µM*
Cc1cc(C)c2nc(N(CCCN(C)C)C(=O)c3ccc(S(=O)(=O)N4CCCCCC4)cc3)sc2c1	?	?	16µM*	16µM*
COc1cccc(CNC(=O)C(=O)NCC(c2ccc3c(c2)OCO3)N2CCOCC2)c1 (stereo unspecified)	i	i	/	/
Cc1nn(Cc2ccc(Cl)cc2)c(C)c1NC(=O)CSc1nc2c(c(C(F)(F)F)n1)CCc1ccccc1-2	8.2µM*	i	2%	3%
CC(=O)Nc1ccc2nc3c(=O)n(C)c(=O)n(C)c3nc2c1C	i	i	/	/
O=C(NC1CCCC1)C(c1ccc(Cl)cc1)N(Cc1ccc(F)cc1)C(=O)CCl (stereo unspecified)	i	i	-2%	-9%
CCCC(=O)Nc1ccc(C(=O)N/N=C/c2ccc([N+](=O)[O-])o2)cc1	i	?	13µM*	12µM*
COc1cc(NC(=O)CSc2nnc3c4ccccc4n(C)c3n2)cc(OC)c1OC	/	/	-12%	2%
Cc1nnc(SCCc2ccccc2)[nH]c1=O	i	i	8%	8%
COc1ccc(NC(=O)/C(Cl)=C(/Cl)S(=O)Cc2ccc(Cl)cc2)cn1 (stereo unspecified)	5.8µM*	7.3µM*	0.92µM*	1.3µM*
CCn1c(O)c(N=NC(=O)CNC(=O)c2ccco2)c2ccccc21	i	?	-14%	-29%
COC(=O)[C@]12CCCCC=C1N(Cc1ccc(Cl)cc1Cl)C(=O)[C@H](CC(=O)NCc1ccc(OC)c(OC)c1)C2	?	?	13µM*	?
CCOc1ccccc1CNC(=O)CCn1ccc2cc(S(=O)(=O)N3CCC(C)CC3)ccc21	i	i	/	/
COc1ccc(C(C(=O)NC2CCCCC2)N(C(=O)CCl)c2ccc(Cl)cc2)cc1 (stereo unspecified)	?	5.8µM*	1.5µM*	2.3µM*
Cc1cccc(C)c1OCc1cc(=O)n2c3c(sc2n1)CCCC3	i	i	/	/
O=C(CCl)Nc1cc(-c2ccccc2)nn1-c1ccccc1	7.3µM*	?	1.6µM*	5µM*
O=[N+]([O-])c1ccc2[nH]c(O)c(N=NC(=S)NCC3CCCO3)c2c1 (stereo unspecified)	i	?	5%	3%
SMILES	KB-V1 MDR tox	KB-3-1 cytotox	HT1080 IDH1KD tx	HT1080NT lethal
CC[n+]1ccccc1/C=C/c1ccc(N(C)C)cc1	i	1.3µM*	18µM*	?
Cc1cc(Cl)n2c(nc3cc(F)c(F)cc32)c1C#N	5.8µM*	7.3µM*	5.2µM*	5.8µM*
CCC(CC)C(=O)Nc1c(C(=O)N2CCN(c3ccccc3F)CC2)oc2ccccc12	?	i	/	/
N#Cc1nnn2c1nc(N)c1c(Cl)cccc12	0.58µM*	1.3µM*	23%	19%
O=C1OC(/C(=C\Nc2ccc(F)cc2F)[N+](=O)[O-])c2ccccc21 (stereo unspecified)	i	i	18µM*	?
CCN1C(=O)/C(=C\c2nc3ccccc3c(=O)n2CC)c2ccccc21	i	i	-25%	-16%
CCn1c(=O)c2cc(C(=O)Nc3cc(C)c(Cl)cc3OC)sc2c2ccccc21	i	i	/	/
c1nc(NCc2ccc3c(c2)OCO3)c2cc(-c3ccc4c(c3)OCCO4)ccc2n1	i	i	/	/
CCCC(=O)N(Cc1cc(=O)[nH]c2ccccc12)c1cccc(C)c1	i	i	-14%	-6%
CCn1c(C(=O)NCc2ccccc2Br)cc2oc3ccccc3c21	i	i	?	-18%
O=C(CCCn1c(=O)c2sccc2n(CC(=O)NCc2ccco2)c1=O)NCc1ccco1	i	i	6%	1%
CCOc1ccc(-c2cc(N3C(=O)Nc4ccccc4N3O)n[nH]2)cc1	i	i	21µM*	16µM*
O=C(CCCN1C(=O)/C(=C/c2cccc(Br)c2)SC1=S)Nc1ccccn1	15µM*	5.8µM*	7%	0%
O=C(CCCO)NNc1c2ccccc2nc2ccccc12	i	i	1%	6%
CCOC(=O)c1c(NC(=O)CCCOc2ccc(C(C)(C)C)cc2)sc2c1CCCC2	i	i	/	/
Cc1ccc(NC(=O)c2cc3nc(-c4ccc5c(c4)OCO5)cc(C(F)(F)F)n3n2)cc1Cl	i	i	/	/
CC1=C(C(=O)Nc2cccnc2)C(c2ccccc2)n2nc(SCc3ccccc3Cl)nc2N1 (stereo unspecified)	?	i	/	/
Cc1ccc(N(CC(=O)Nc2ccc(S(=O)(=O)N3CCOCC3)cc2)S(C)(=O)=O)cc1C	23µM*	i	1%	0%
O=C(c1ccoc1)N1CCN(c2cc(-c3ccccc3)nc3cc(-c4ccccc4)nn23)CC1	?	16µM*	?	-25%
CCOc1cccc(C(=O)Nc2cccc(-c3nnc(-c4ccc(C)cc4)o3)c2)c1	?	13µM*	-2%	-8%
Cc1ccc2nc(Cl)c(/C=N/NC(=O)[C@H]3C[C@@H]3c3ccccc3)cc2c1	i	i	18%	19%
CC(=O)NC1=NN(C(C)=O)C(C)(c2ccc(Br)cc2)S1 (stereo unspecified)	i	i	18µM*	?
Cc1cc(Br)cn2c(Cc3ccsc3)c(-c3ccco3)nc12	i	i	23µM*	16µM*
O=C(Cn1ccc(C(F)(F)F)n1)N=Nc1c(O)[nH]c2ccccc12	i	i	-8%	-21%
